# Results filed as inconclusive are left out. Where a call stands in place of a potency, no number is given. Active and inactive are the calls of the source. Unless noted, calls follow the shape of the full dose curve.
# Experiments:
# [1] = Nuclear factor erythroid 2-related factor 2/antioxidant responsive element (Nrf2/ARE) small molecule agonists: qHTS cell viability counter screen in human keratinocytes (AID 1919968; active = well fitted curve in the direction sought with a large enough effect in the repeat runs; an effect the other way counts as inactive or inconclusive; also: nearly all actives have a fitted effect of over 55% in size)
# Procedure, shortened: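 HaCaT ARE reporter line, 1,500 cells/well; 5 h settle, 37 C/5% CO2; cpd in DMSO pinned; 23 h exposure; CellTiter-Fluor, 1 h; fluorescence.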
# [2] = Nuclear factor erythroid 2-related factor 2/antioxidant responsive element (Nrf2/ARE) small molecule agonists: luciferase reporter gene qHTS assay in human keratinocytes (AID 1919969); also: nearly all actives have a fitted effect of over 35% in size
# [3] = target: Gonadotropin-releasing hormone receptor (Homo sapiens) (UniProt P30968); assay: Human gonadotropin-releasing hormone receptor (GnRHR) small molecule agonists, calcium flux assay in GnRHR-HEK293 cells (AID 1920063); also: nearly all actives have a fitted effect of over 35% in size
# Sequence of Gonadotropin-releasing hormone receptor (Homo sapiens) (P30968 whole entry, looked up): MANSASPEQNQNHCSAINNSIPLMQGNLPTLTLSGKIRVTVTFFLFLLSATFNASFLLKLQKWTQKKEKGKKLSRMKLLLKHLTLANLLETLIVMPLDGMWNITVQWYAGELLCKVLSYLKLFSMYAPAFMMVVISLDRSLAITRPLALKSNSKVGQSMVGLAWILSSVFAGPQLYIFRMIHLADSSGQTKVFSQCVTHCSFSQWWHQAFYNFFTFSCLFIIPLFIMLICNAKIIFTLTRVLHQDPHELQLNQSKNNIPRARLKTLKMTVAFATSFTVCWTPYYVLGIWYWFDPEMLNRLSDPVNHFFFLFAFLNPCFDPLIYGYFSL
# Procedure, shortened: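 GnRHR-HEK293, 1500 cells/well, 18 h 37 C/5% CO2; Ca dye 1 h 37 C; cpd pinned (DMSO), agonist mode; kinetic FL 480/540, 3 min, 1 s reads; 15 conc, n=3.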
# [4] = target: KiSS-1 receptor (Homo sapiens) (UniProt Q969F8); assay: Human kisspeptin (KISS1R) small molecule agonists, calcium flux assay in KISS1R-HEK293 cells (AID 1920064; active = well fitted curve in the direction sought with a large enough effect in the repeat runs; an effect the other way counts as inactive or inconclusive)
# Sequence of KiSS-1 receptor (Homo sapiens) (Q969F8 whole entry, looked up): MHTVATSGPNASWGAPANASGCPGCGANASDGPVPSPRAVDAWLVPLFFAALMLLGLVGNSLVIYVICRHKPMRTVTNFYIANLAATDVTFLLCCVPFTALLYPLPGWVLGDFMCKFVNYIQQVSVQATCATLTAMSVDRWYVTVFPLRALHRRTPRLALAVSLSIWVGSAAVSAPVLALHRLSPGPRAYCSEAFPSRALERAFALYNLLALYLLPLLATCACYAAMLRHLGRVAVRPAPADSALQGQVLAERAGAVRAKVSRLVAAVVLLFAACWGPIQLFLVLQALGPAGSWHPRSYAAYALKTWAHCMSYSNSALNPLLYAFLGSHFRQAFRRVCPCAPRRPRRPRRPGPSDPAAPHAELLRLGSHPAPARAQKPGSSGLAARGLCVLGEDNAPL
# Procedure, shortened: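 Stable human KISS1R HEK293 line; 18 h plating, 37 C/5% CO2; calcium dye 1 h 37 C; compound pin transfer; kinetic fluorescence Ex/Em 480/540, 3 min.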
# [5] = G protein-coupled receptor (GPCR) small molecule agonists, calcium flux assay: HEK293 wild type cell line counter screen (AID 1920065)
# Procedure, shortened: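 Kinetic fluorescence at Ex/Em 480/540, recorded every second over 3 min, served as the read-out after compound addition. Each compound was tested at 15 concentrations in triplicate on cells pre-loaded with calcium dye for 1 h.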
# [6] = p53 small molecule agonists, cell-based qHTS assay with human liver microsomes (AID 1963577)
# Procedure, shortened: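 p53RE-bla reporter cells were pre-incubated 5 h at 37 C, then treated with compounds plus human liver microsomes (0.5 mg/mL final) and NADPH (0.5 mg/mL final) for 16 h at 37 C. Beta-lactamase activity was read by LiveBLAzer fluorescence after 2 h at room temperature.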
# [7] = p53 small molecule agonists, cell-based qHTS assay with rat liver microsomes (AID 1963578)
# Procedure, shortened: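 p53RE-bla cells were exposed to compounds together with rat liver microsomes (0.5 mg/mL final) and NADPH (0.5 mg/mL final) for 16 h at 37 C, then read by LiveBLAzer beta-lactamase fluorescence after 2 h at room temperature.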
# [8] = p53 small molecule agonists, cell-based qHTS assay: qHTS cell viability counter screen (AID 1963581); also: nearly all actives have a fitted effect of over 45% in size
# Procedure, shortened: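 HCT-116 p53RE-bla cells, 4,000/well, plated 5 h before compound pin transfer; 16 h at 37 C; bla substrate 2 h RT; then CellTiter-Glo, 30 min RT, luminescence.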
# [9] = p53 small molecule agonists, cell-based qHTS assay (AID 1963582; active = well fitted activation curve with a large enough effect in the signal ratio in the repeat runs, not every such curve was filed as active; the % refers to the signal ratio)
# Procedure, shortened: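 Reporter line: p53RE-bla. Pre-incubation 5 h, 37 C, 5% CO2; compound (DMSO, pin tool) 16 h, 37 C; B/G FRET substrate 2 h RT; fluorescence intensity read.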
# [10] = cAMP Responsive Elements (CRE) small molecule agonists, cell-based qHTS assay (AID 1963590)
# Procedure, shortened: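 HEK 293T CRE-bla, 2,000 cells/well, 18 h preincubation 37 C/5% CO2; cpds (DMSO) pinned, 3 h; LiveBLAzer B/G FRET substrate, 2 h RT.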
# [11] = cAMP Responsive Elements (CRE) small molecule antagonists, cell-based qHTS assay (AID 1963591; active = well fitted inhibition curve with a large enough effect in the signal ratio in the repeat runs, not every such curve was filed as active; the % refers to the signal ratio)
# Procedure, shortened: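 Beta-lactamase reporter read by FRET substrate (LiveBLAzer B/G) after 2 h at room temperature. CRE-bla HEK293T cells had received compound plus 0.25 uM (final) NKH477 for 3 h at 37 °C.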
# [12] = target: Beta-2 adrenergic receptor (Homo sapiens) (UniProt P07550); assay: Adrenergic beta2 receptor (ADRB2) small molecule antagonists, cell-based qHTS assay (AID 1963592); also: series mostly up to about 92 µM; nearly all actives have a fitted effect of over 50% in size
# Sequence of Beta-2 adrenergic receptor (Homo sapiens) (P07550 whole entry, looked up): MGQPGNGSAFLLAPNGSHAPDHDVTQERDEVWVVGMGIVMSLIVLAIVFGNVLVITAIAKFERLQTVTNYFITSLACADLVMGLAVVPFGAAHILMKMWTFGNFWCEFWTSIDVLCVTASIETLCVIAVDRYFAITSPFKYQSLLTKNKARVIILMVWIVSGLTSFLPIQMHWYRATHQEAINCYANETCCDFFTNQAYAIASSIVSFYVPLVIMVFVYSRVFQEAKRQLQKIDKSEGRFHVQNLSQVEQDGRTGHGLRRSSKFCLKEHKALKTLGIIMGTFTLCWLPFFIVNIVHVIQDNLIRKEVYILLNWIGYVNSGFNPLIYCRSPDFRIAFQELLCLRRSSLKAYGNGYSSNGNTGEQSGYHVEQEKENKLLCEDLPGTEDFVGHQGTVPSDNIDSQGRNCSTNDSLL
# Procedure, shortened: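 Cells (CHO, stable ADRB2 overexpression) incubated 18-20hr at 37C; compounds added from DMSO; agonist mix (1nM isoproterenol, 100uM IBMX, 25uM Ro-20-1724) added; 0.5hr RT; d2-cAMP and anti-cAMP-cryptate added; 1hr RT; 665/615 nm read.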
# [13] = target: D(2) dopamine receptor (Homo sapiens) (UniProt P14416); assay: Dopamine D2 receptor (DRD2) small molecule agonists, cell-based qHTS assay (AID 1963594); also: nearly all actives have a fitted effect of over 35% in size; also: potency is read from the fitted curve at half-maximal effect
# Sequence of D(2) dopamine receptor (Homo sapiens) (P14416 whole entry, looked up): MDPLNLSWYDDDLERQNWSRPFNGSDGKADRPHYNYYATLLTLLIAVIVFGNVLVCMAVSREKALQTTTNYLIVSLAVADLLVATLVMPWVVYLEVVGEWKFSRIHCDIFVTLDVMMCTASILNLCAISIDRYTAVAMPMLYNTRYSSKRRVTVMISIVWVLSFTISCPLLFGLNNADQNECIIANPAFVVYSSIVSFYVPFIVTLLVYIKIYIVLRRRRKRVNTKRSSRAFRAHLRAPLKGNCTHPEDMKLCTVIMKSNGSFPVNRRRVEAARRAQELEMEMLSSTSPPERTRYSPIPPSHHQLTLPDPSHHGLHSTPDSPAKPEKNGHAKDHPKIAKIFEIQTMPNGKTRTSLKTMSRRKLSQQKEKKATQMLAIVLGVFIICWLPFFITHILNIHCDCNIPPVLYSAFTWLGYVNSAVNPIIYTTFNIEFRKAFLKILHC
# Procedure, shortened: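 HEK293 cells stably expressing DRD2 were cultured 24 h at 37 C, then given Ro20-1724 (0.1 mM final) and compounds for 10 min at room temperature. NKH477 (200nM) was then added for 30 min. cAMP was read by HTRF.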
# [14] = target: D(2) dopamine receptor (Homo sapiens) (UniProt P14416); assay: Dopamine D2 receptor (DRD2) small molecule antagonists, cell-based qHTS assay (AID 1963595; active = well fitted inhibition curve with a large enough effect in the signal ratio in the repeat runs, with a control signal flat; the % refers to the signal ratio)
# Procedure, shortened: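 HTRF cAMP read-out at 665 and 620 nm emission (340 nm excitation). Antagonist mode: compounds were tested against 12 nM quinpirole in DRD2-HEK293 cells, with 200 nM NKH477 raising cAMP and 0.1 mM Ro20-1724 blocking its breakdown.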
# [15] = target: 5-hydroxytryptamine receptor 2A (Homo sapiens) (UniProt P28223); assay: 5-hydroxytryptamine receptor 2A (HTR2A) small molecule antagonists, cell-based qHTS assay (AID 1963586); also: nearly all actives have a fitted effect of over 45% in size; also: potency is read from the fitted curve at half-maximal effect
# Sequence of 5-hydroxytryptamine receptor 2A (Homo sapiens) (P28223 whole entry, looked up): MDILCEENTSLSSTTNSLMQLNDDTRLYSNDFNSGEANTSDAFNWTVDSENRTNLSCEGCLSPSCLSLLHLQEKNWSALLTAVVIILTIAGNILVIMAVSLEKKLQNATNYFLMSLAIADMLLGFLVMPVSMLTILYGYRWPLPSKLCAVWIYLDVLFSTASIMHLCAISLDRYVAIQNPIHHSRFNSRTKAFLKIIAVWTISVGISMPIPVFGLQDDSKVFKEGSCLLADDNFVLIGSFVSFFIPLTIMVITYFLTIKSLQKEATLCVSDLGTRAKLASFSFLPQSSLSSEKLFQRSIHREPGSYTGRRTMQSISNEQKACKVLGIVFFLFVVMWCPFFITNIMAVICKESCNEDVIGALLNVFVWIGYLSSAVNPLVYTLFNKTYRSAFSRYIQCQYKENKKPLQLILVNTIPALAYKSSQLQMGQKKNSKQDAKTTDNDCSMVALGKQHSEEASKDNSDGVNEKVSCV
# Procedure, shortened: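 Antagonist-mode intracellular calcium assay: DOI (4 nM) added after 5 min compound pre-incubation at room temperature to dye-loaded HTR2A-CHO cells. Fluorescence followed for 3 min, sampled every second.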
# [16] = target: Muscarinic acetylcholine receptor M1 (Homo sapiens) (UniProt P11229); assay: Cholinergic receptor muscarinic 1 (CHRM1) small molecule agonists, cell-based qHTS assay (AID 1963589); also: nearly all actives have a fitted effect of over 35% in size
# Sequence of Muscarinic acetylcholine receptor M1 (Homo sapiens) (P11229 whole entry, looked up): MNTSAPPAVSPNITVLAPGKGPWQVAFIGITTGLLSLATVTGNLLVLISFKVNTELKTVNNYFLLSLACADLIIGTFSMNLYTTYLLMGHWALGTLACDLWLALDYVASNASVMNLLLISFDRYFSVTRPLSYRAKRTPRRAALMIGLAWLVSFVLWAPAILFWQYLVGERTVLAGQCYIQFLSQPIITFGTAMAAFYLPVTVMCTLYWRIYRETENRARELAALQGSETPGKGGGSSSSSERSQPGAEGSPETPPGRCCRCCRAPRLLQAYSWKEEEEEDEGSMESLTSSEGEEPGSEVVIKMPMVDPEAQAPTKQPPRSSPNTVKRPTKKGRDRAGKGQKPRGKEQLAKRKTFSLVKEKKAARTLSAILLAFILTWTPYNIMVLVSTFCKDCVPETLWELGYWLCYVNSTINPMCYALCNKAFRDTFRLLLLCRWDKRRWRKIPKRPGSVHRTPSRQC
# Procedure, shortened: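 Human M1 in stable CHO line; 18 h plating, 1 h dye load 37 C; cpd added (agonist mode); Ca2+ fluorescence kinetic read, 1 s intervals; 15 conc, 3 runs.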
# [17] = target: 5-hydroxytryptamine receptor 2A (Homo sapiens) (UniProt P28223); assay: 5-hydroxytryptamine receptor 2A (HTR2A) small molecule agonists, cell-based qHTS assay (AID 1963587); also: nearly all actives have a fitted effect of over 30% in size
# Procedure, shortened: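 HTR2A-CHO cells, plated 18 h at 37 C/5% CO2, dye-loaded 1 h at 37 C; compounds in DMSO added by pin tool (agonist mode). Intracellular calcium flux read as kinetic fluorescence on FDSS over 2 min at 1 s intervals.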
# [18] = target: Beta-2 adrenergic receptor (Homo sapiens) (UniProt P07550); assay: Adrenergic beta2 receptor (ADRB2) small molecule agonists, cell-based qHTS assay (AID 1963593);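 also: CHO cells stably overexpressing human ADRB2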
# Procedure, shortened: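 CHO cells stably over-expressing ADRB2 were plated overnight at 37C, then dosed with compounds plus a stimulation mix containing 100uM IBMX and 25uM Ro-20-1724 for 0.5hr at room temperature. cAMP was measured by HTRF competition, 1hr.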
# [19] = target: Muscarinic acetylcholine receptor M1 (Homo sapiens) (UniProt P11229); assay: Cholinergic receptor muscarinic 1 (CHRM1) small molecule antagonists, cell-based qHTS assay (AID 1963588); also: nearly all actives have a fitted effect of over 40% in size
# Procedure, shortened: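 CHRM1-CHO calcium-flux assay, antagonist mode. Cells were seeded 18 h, dye-loaded 1 h at 37 C and given compound for 5 min at RT, then acetylcholine was added at 50nM. FDSS fluorescence was read 3 min; 15 concentrations, three runs.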
Structure (SMILES),Potency [1],Potency [2],Potency [3],outcome [4],outcome [5],Potency [6],Potency [7],Potency [8],Potency [9],Potency [10],Potency [11],Potency [12],Potency [13],Potency [14],Potency [15],Potency [16],Potency [17],Potency [18],Potency [19]
CC[C@@H](CO)NCCN[C@@H](CC)CO,inactive,inactive,inactive,inactive,inactive,inactive,inactive,inactive,inactive,inactive,inactive,inactive,inactive,inactive,–,–,–,–,–
CCOCCn1c(C2CCN(CCc3ccc(C(C)(C)C(=O)O)cc3)CC2)nc2ccccc21,inactive,inactive,inactive,inactive,inactive,inactive,inactive,inactive,inactive,–,inactive,inactive,inactive,inactive,inactive,inactive,–,–,–
Cc1ccccc1C#N,inactive,inactive,inactive,inactive,inactive,inactive,inactive,inactive,inactive,inactive,inactive,inactive,inactive,inactive,inactive,inactive,inactive,inactive,–
OCc1ccccn1,inactive,inactive,inactive,inactive,inactive,inactive,inactive,inactive,inactive,inactive,inactive,inactive,–,inactive,inactive,–,inactive,–,inactive
Cc1cc(C(=O)O)ccc1[N+](=O)[O-],inactive,inactive,inactive,inactive,inactive,inactive,inactive,inactive,inactive,–,inactive,–,inactive,inactive,inactive,inactive,inactive,inactive,–
CN(C)CCN1CCN(c2cccc(Cl)c2)C1=O,inactive,inactive,inactive,inactive,inactive,inactive,inactive,inactive,inactive,inactive,inactive,inactive,13.3 µM (active),–,1.83 µM (active),inactive,–,–,–

# Reference: PubChem BioAssay (Tox21)
